# Bioassay records deposited in PubChem BioAssay by National Center for Advancing Translational Sciences (NCATS).
# This is a sample that favours compounds with a hit; in the whole collection about 10% have one here.
# Luciferase inh = inhibitors of firefly (Photinus pyralis) luciferase | AID 1347043 | 76,000 compounds, 2.5% hits | purified P. pyralis luciferase, luminescence, biochemical | Potency, µM (series often up to 115 µM), usual class: inhibitors | P08659; further: nearly all actives have a fitted effect of over 65% in size
#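 Luminescence read by CCD imager after adding enzyme (10nM final) to wells holding compound, titrated in qHTS. Substrates 10uM each D-luciferin and ATP; buffer 50mM Tris acetate pH 7.5, 10mM Mg acetate, Tween-20, BSA.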
# NIH3T3 tox = cytotoxic compounds in NIH 3T3 cells | Potency, µM (titrated, usually from 96.7 µM), inactives show at the top dose activity change, negative = cytotoxicity, usual class: inhibitors | NIH 3T3 viability, CellTiter-Glo ATP luminescence, 48-72 h | AID 1345082 | 94,000 compounds, 4.3% hits; further: nearly all actives have a fitted effect of over 55% in size
#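 Mouse fibroblast NIH 3T3 cells, 400 per well, received compound via pintool and were incubated for 48 or 72 hr prior to CellTiter-Glo ATP luminescence measurement.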
# hNpr1 antagonist = human Npr1 receptor antagonism | Potency, µM (top dose mostly 46.3 µM), without a hit: at the highest dose activity change, negative = inhibition, hits mostly inhibitors | HEK293 hNpr1 GloSensor cGMP, ANP-stimulated luminescence | 76,000 compounds, 1.6% hits; calls by dose curve; further: nearly all actives have a fitted effect of over 60% in size
#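 Compound pre-incubated 30 min at room temperature on GloSensor-loaded HEK293 cells stably carrying hNpr1 and the pGS-40F cGMP biosensor. Stimulation uses hNppA at 0.1 nM final; luminescence is taken at baseline and 20 min post-agonist.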
# HEK293 tox = HEK 293 cell cytotoxicity; 94,000 compounds, 6.6% hits; Potency, µM (highest dose often 115 µM), for inactives: top-dose activity change, negative = cytotoxicity, hits mostly inhibitors; HEK 293 viability, ATP luminescence (CellTiter-Glo), 48-72 h; further: nearly all actives have a fitted effect of over 60% in size
#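 CellTiter-Glo luminescence (cellular ATP) was read after 48 or 72 hr of compound exposure at 37 degree Celsius. Cells were HEK 293 plated at 250 cells/well.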
# GPT2 inh = GPT2 alanine aminotransferase inhibition. Q8TD30. Recombinant GPT2, coupled pyruvate oxidase/HRP Amplex Red fluorescence. Potency, µM (titrated, usually from 57.7 µM), for the others: at the highest dose activity change, negative = inhibition, usual class: inhibitors. 100,000 compounds, 0.25% hits. AID 1671188; further: nearly all actives have a fitted effect of over 60% in size
# Target sequence (Q8TD30 whole entry, looked up): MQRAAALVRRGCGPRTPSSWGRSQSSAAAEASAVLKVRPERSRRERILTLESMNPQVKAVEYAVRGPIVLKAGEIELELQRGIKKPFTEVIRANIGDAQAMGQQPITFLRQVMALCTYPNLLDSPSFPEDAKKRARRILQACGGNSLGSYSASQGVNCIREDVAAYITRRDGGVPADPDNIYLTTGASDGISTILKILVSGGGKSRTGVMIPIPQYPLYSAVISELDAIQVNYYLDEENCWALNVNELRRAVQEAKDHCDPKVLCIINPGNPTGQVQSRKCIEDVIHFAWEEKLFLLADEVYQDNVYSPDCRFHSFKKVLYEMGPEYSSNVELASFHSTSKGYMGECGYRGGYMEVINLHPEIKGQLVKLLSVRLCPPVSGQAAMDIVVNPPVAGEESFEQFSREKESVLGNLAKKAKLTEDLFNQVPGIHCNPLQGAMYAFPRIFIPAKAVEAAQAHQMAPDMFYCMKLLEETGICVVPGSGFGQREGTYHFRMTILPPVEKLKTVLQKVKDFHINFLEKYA
#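 Recombinant GPT2 (10ng/uL) with 250uM a-KG and 2mM L-alanine, 30 min at room temperature, in HEPES pH 7.5 buffer. Pyruvate detected by pyruvate oxidase/HRP/Amplex Red fluorescence after 30 min in the dark; AOA (50uM) as positive control.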
# Active calls of the source: *; i = inactive; ? = inconclusive; / = no result shown; ! = repeats disagree; [ ] = remark or other dose. Unless noted, the call rests on the fitted dose curve; in most records, active means well fitted curve in the direction sought with a large enough effect; inconclusive means small, poorly fitted or top-dose-only effect, or another doubt; inactive means no such curve, though single readings can be large; an effect the other way counts as inactive or inconclusive. On the % scale 0 is the no-effect control and ±100 the full control effect; potency means the concentration at half of the fitted maximal effect.
SMILES,Luciferase inh,NIH3T3 tox,hNpr1 antagonist,HEK293 tox,GPT2 inh
CCN1CCN(C(=O)CC2CCCN(c3cnn(CC)c(=O)c3)C2)CC1 (centres undefined),i,i,9%,9%,i
COc1ccc(S(=O)(=O)N[C@H]2C[C@@H](c3nc(-c4cnccn4)no3)N(C)C2)cc1,i,-8%[138 µM],7%[70.6 µM],-1%[172 µM],1%[88.5 µM]
Cc1ccncc1-c1c(C)nn2c1N(C(=O)c1cccc(Cl)c1)CCC2,i,?,0%[70.6 µM],-25%[172 µM],3%[88.5 µM]
O=C(O)CSCC(=O)N[C@H]1C[C@H]2C(=O)Nc3ccc(-c4cccs4)cc3C(=O)N2C1,i,-20%,3%,-17%,0%
Cc1cc(C)c2c(CC(=O)N[C@@H]3CCOC[C@H]3Oc3ccccn3)coc2c1,i,?,4%,50µM*,-5%[11.5 µM]
COc1ccc(Nc2ccnc(N3CCC(NC(=O)Nc4ccccc4)CC3)n2)cc1,/,?,/,?,-5%
Cc1ccc(-c2noc([C@@H]3CCCN3C(=O)c3ccc(C(C)C)cc3)n2)cc1,?,?,4%,?,i
CCOC(=O)[C@@H]1[C@@H](O)C(=O)N(Cc2ccccc2)C12CCN(C(=O)Cc1ccc(OC)cc1)CC2,/,?,/,2%,/
COCCCNC(=O)C1CCN(C(=O)c2ccc(-c3cncnc3)cc2)CC1,/,-13%,/,-8%,/
Cc1ccc(-c2[nH]ncc2CN2C[C@@H](CO)[C@H](NC(=O)C3CC3)C2)cc1,i,i,2%,5%,-1%
Cc1ccc(CNC(=O)c2ccc(-c3ccc(N4CCSCC4)nc3)cc2)o1,28µM*,?,-26%,?,i
COc1ccc(-c2cc(-c3ccc4cn[nH]c4c3)cn3cncc23)cc1,?,79µM*,-14%[70.6 µM],71µM*,i
O=C(NCc1ccccn1)c1cn2cc(-c3cccc(C(F)(F)F)c3)sc2n1,/,-14%,/,?,i
Cc1csc(NC(=O)c2nc3c(o2)CCN(CCCc2ccccc2)CC3)n1,i,?,-7%[70.6 µM],?,-13%[88.5 µM]
O=C(c1ccc(-c2ncc3cnc(C4=CCOCC4)cn23)cc1)N1CCc2ccccc2C1,i,?,-25%[70.6 µM],79µM*,-7%[88.5 µM]
CCOc1ccccc1C(=O)N1CCC(Oc2nccnc2N(C)C)C1 (centres undefined),32µM*,-5%,0%,?,i
O=C(NCCCc1ccccc1)c1nc2cccnc2n(C2CC2)c1=O,/,-21%,/,-10%,i
Cc1ccc(Nc2ccnc(N3CCCC(C(=O)NCC4CC4)C3)n2)cc1 (centres undefined),/,35µM*,/,35µM*,i
CC[C@H]1CN(S(=O)(=O)c2ccc(OC)cc2)CC[C@H]1CC(=O)NCCSC,i,-28%[174 µM],4%[70.6 µM],?,1%[88.5 µM]
O=C(NCC1CCN(c2cc(-c3ccc(Cl)cc3)[nH]n2)CC1)c1ccc[nH]1,i,22µM*,-22%,?,-21%
CCn1ncc(N2CCCC(CC(=O)N3CCN(c4cccc(Cl)c4)CC3)C2)cc1=O (centres undefined),i,?,?,35µM*,i
COC(=O)N1CCN(C(=O)c2nc3cccnc3n(CC(C)C)c2=O)CC1,/,-16%,/,-7%,i
O=C1Nc2ccccc2O[C@H]2C[C@@H]1N(C(=O)Cc1ccccc1)C2,i,-1%[138 µM],4%[70.6 µM],1%[172 µM],i
Cc1ccc(F)cc1NC(=O)c1cc(-c2ccc[nH]2)n[nH]1,40µM*,-29%,-7%,?,i
CN1C[C@H](C(=O)Nc2cccc(Cl)c2)C[C@H]1c1cccc(C(F)(F)F)c1,i,32µM*,-22%[70.6 µM],35µM*,-13%[88.5 µM]
SMILES,Luciferase inh,NIH3T3 tox,hNpr1 antagonist,HEK293 tox,GPT2 inh
COc1ccc(CC(=O)Nc2ccc3c(c2)CN(CCOc2ccccc2)C(=O)C(C)O3)cc1 (centres undefined),i,?,-17%,45µM*,-8%
N#Cc1cccnc1-c1ccc(C(=O)N2CCC(NC(=O)Cc3ccc(F)cc3)CC2)cc1,/,-13%,/,2%,i
O=C(CN1C(=O)NC(c2ccccc2Cl)C2=C1COC2=O)Nc1cccc(F)c1 (centres undefined),?,-28%,-17%,?,-5%
Cc1cnc(NC(=O)c2ccc3c(c2)OCCN(Cc2ncccn2)C3)s1,40µM*,-30%[138 µM],0%[70.6 µM],?,1%[88.5 µM]
COc1ccccc1N1CCN([C@@H]2[C@H](O)[C@H](CO)O[C@@H]2CNCc2cccc(Cl)c2)CC1,i,-3%,-3%,-13%,?
COc1ccc(Nc2ccnc(N3CCC(NC(=O)c4cccc(Cl)c4)CC3)n2)cc1,/,28µM*,/,14µM*,?
COc1ccc(C2Cn3nnc(C(=O)N4CCN(C(=O)c5c(F)cccc5F)CC4)c3CO2)cc1 (centres undefined),i,?,-2%,?,i
Clc1ccc(Nc2cnc3ccc(-c4ccccc4)nn23)nc1,i,?,?,?,i
COc1cc(CNc2nc(-c3c(C)noc3C)cc3cc(CN(C)C)oc23)cc(OC)c1,i,?,-2%[70.6 µM],?,i
O=C(Nc1ccccc1F)NC1CCN(CCn2nc3n(c2=O)CCCC3)C1 (centres undefined),/,-2%,/,-6%,/
CC(=O)c1ccc(NC(=O)N2C[C@@H]3C[C@H](C2)c2ccc(NC(=O)Nc4cccc(F)c4)c(=O)n2C3)cc1,35µM*,-21%,1%,-1%,i
CC(=O)Nc1cccc(-c2ccnc(-c3nnc(C)n3Cc3ccccc3)c2)c1,50µM*,?,-18%[70.6 µM],?,-6%[88.5 µM]
CC(=O)N1CCC(N2C[C@H](O)C[C@H]2c2nc(-c3ccccc3)no2)CC1,i,-5%[138 µM],1%[70.6 µM],0%[172 µM],4%[88.5 µM]
Cc1ccc(-c2noc([C@@H]3C[C@@H](O)CN3C3CCCCC3)n2)cc1F,50µM*,-29%[174 µM],3%[70.6 µM],-20%[172 µM],-12%[88.5 µM]
Cc1cc(=O)n(CC(=O)Nc2ccc(Br)cc2)c(N2CCc3ccccc3C2)n1,i,?,-14%,89µM*,i
CCCNC(=O)NC[C@@H]1C=C(C)[C@H](Cc2nc3nc(OC)ccc3[nH]2)C[C@H]1C(C)C,i,89µM*,-19%[70.6 µM],63µM*,-12%[88.5 µM]
OC[C@@H]1CNC[C@H]1C1CCN(Cc2ccc(Cl)c(F)c2)CC1,i,?,5%,40µM*,i
COc1ccc(CNc2cc3c(cn2)CN(Cc2ccccc2)CCN3)cc1OC,i,40µM*,0%[70.6 µM],63µM*,3%[88.5 µM]
O=C(c1ccccc1Cl)N1CCC(C(=O)N2CCC(c3ccccc3)CC2)CC1,/,?,/,?,i
O=C(c1ccccc1OCC1CCCN(C2CCCCC2)C1)N1CCCC1 (centres undefined),i,-13%,-4%,?,i
